Whole data set: some 1,600 compounds, median “Hit score” near 0.13, cut for the highest 2% near 0.46. This excerpt belongs to a sample that is enriched for the highest values.
test system: SARS-CoV-2; experiment: Antiviral activity against SARS-CoV-2 (USA-WA1/2020 strain) measured by imaging in HRCE cells at MOI 0.4 after 96 hrs (reported as hit score from 0-1 for on-disease vs off-disease activity: scores >0.6 considered hits); format: functional, Homo sapiens

SMILES	Hit score
CC(C)(C)NCC(O)COc1ccc(NC(=O)NC2CCCCC2)cc1 (stereo unspecified) [TALINOLOL]	0.1441
C[C@@H]1CCO[C@H]2Cn3cc(C(=O)NCc4ccc(F)cc4F)c(=O)c(O)c3C(=O)N12 [DOLUTEGRAVIR]	-0.02185
C=CCc1ccccc1OCC(O)CNC(C)C (stereo unspecified) [ALPRENOLOL]	0.3773
Cc1ccc(/C=C2/C(=O)C3(C)CCC2C3(C)C)cc1 (stereo not drawn) [ENZACAMENE]	0.1975
CC(C)OC(=O)CCC/C=C\C[C@@H]1[C@@H](CC[C@@H](O)CCc2ccccc2)[C@H](O)C[C@@H]1O [LATANOPROST]	0.04489
C=CCOc1ccccc1OCC(O)CNC(C)C (stereo unspecified) [OXPRENOLOL]	0.08363
O=C(O)[C@@H]1CCCN1 [PROLINE]	0.14
CO/N=C(\C(=O)N[C@@H]1C(=O)N2C(C(=O)OCOC(=O)C(C)(C)C)=C(C)CS[C@H]12)c1csc(N)n1	0.2495
C#C[C@]1(O)CC[C@H]2[C@@H]3CCC4=CC(=O)CC[C@@H]4[C@H]3CC[C@@]21C [NORETHINDRONE]	0.1388
CO[C@H]1/C=C/O[C@@]2(C)Oc3c(C)c(O)c4c(O)c(cc(O)c4c3C2=O)NC(=O)/C(C)=C\C=C\[C@H](C)[C@H](O)[C@@H](C)[C@@H](O)[C@@H](C)[C@H](OC(C)=O)[C@@H]1C [RIFAMYCIN]	0.1815
CC(C)NCC(O)COc1ccc(COCCOC(C)C)cc1 (stereo not drawn) [BISOPROLOL]	0.1972
CC(C)OC(=O)CCC/C=C\C[C@@H]1[C@@H](/C=C/C(F)(F)COc2ccccc2)[C@H](O)C[C@@H]1O [TAFLUPROST]	0.14
Cc1ccc(/C=C2\CNC/C(=C\c3ccc(C)cc3)C2=O)cc1.Cl	0.05741
CCC(C)(C)C(=O)O[C@H]1C[C@@H](C)C=C2C=C[C@H](C)[C@H](CC[C@@H]3C[C@@H](O)CC(=O)O3)[C@H]21 [SIMVASTATIN]	0.1206
C[C@H]1C[C@@H]2[C@H]([C@@H](O)C[C@@]3(C)[C@H]2CC[C@]3(O)C(=O)CO)[C@@]2(C)C=CC(=O)C=C12 [METHYLPREDNISOLONE]	0.1629
CO[C@]12C[C@@H](COC(=O)c3cncc(Br)c3)CN(C)[C@@H]1Cc1cn(C)c3cccc2c13 [NICERGOLINE]	0.1321
Cl.OC[C@H]1NC[C@@H](O)[C@@H](O)[C@@H]1O	0.1457
Cc1nc(NC(=O)N2CCC[C@H]2C(N)=O)sc1-c1ccnc(C(C)(C)C(F)(F)F)c1 [ALPELISIB]	0.6194
C[C@H](O)[C@H](O)[C@H]1CNc2nc(N)[nH]c(=O)c2N1 [SAPROPTERIN]	0.04545
CC(C)NCC(O)COc1cccc2[nH]c3ccccc3c12 (stereo unspecified) [CARAZOLOL]	0.4815
CC(C)(C)NCC(O)c1cc(Cl)c(N)c(Cl)c1 (stereo unspecified) [CLENBUTEROL]	-0.07437
COc1ccccc1OCCNCC(O)COc1cccc2[nH]c3ccccc3c12 (stereo unspecified) [CARVEDILOL]	0.5244

SMILES	Hit score
CC[C@]1(O)C[C@H]2CN(CCc3c([nH]c4ccccc34)[C@@](C(=O)OC)(c3cc4c(cc3OC)N(C=O)[C@H]3[C@@](O)(C(=O)OC)[C@H](OC(C)=O)[C@]5(CC)C=CCN6CC[C@]43[C@@H]65)C2)C1 [VINCRISTINE]	0.4904
OC(CCN1CCCCC1)(c1ccccc1)c1ccccc1 [PRIDINOL]	0.1349
CC(=O)[C@@]1(O)CC[C@H]2[C@@H]3CCC4=CC(=O)CCC4=C3[C@@H](c3ccc(N(C)C)cc3)C[C@@]21C [ULIPRISTAL]	0.1448
CC1(C)O[C@@H]2[C@@H](CO[C@@]3(COS(N)(=O)=O)OC(C)(C)O[C@@H]23)O1 [TOPIRAMATE]	0.1748
Cc1cc(-c2ccc(/N=N/c3ccc4c(S(=O)(=O)[O-])cc(S(=O)(=O)[O-])c(N)c4c3O)c(C)c2)ccc1/N=N/c1ccc2c(S(=O)(=O)[O-])cc(S(=O)(=O)[O-])c(N)c2c1O.[Na+].[Na+].[Na+].[Na+] [EVANS BLUE]	0.2486
N[C@@H]1[C@H]2CN(c3nc4c(cc3F)c(=O)c(C(=O)O)cn4-c3ccc(F)cc3F)C[C@@H]12 [TROVAFLOXACIN]	0.134
CC(=O)O[C@]1(C(C)=O)CC[C@H]2[C@@H]3C=C(C)C4=CC(=O)CC[C@@H]4[C@H]3CC[C@@]21C [NOMEGESTROL ACETATE]	0.2782
COc1ccc2c(O[C@@H]3C[C@H]4C(=O)N[C@]5(C(=O)NS(=O)(=O)C6CC6)C[C@H]5/C=C\CCCCN(C)C(=O)[C@@H]4C3)cc(-c3nc(C(C)C)cs3)nc2c1C	0.1824
C[N+]1(CC2CC2)[C@@H]2C[C@@H](OC(=O)[C@H](CO)c3ccccc3)C[C@H]1[C@@H]1O[C@@H]12 (stereo partly specified) [CIMETROPIUM]	0.08586
CC(C)NCC(O)COc1cccc2[nH]ccc12 (stereo unspecified) [PINDOLOL]	0.3758
CC(C)(CO)c1cc2cc(NC(=O)C3(c4ccc5c(c4)OC(F)(F)O5)CC3)c(F)cc2n1C[C@@H](O)CO [TEZACAFTOR]	0.1873
Nc1cccc2c(=O)[nH][nH]c(=O)c12.[Na+]	0.2367
CC(=O)O[C@H]1C[C@@H]2CC[C@@H]3[C@H](CC[C@@]4(C)[C@H]3C[C@H]([N+]3(C)CCCCC3)[C@@H]4OC(C)=O)[C@@]2(C)C[C@@H]1[N+]1(C)CCCCC1 [PANCURONIUM]	0.09762
OC(CCN1CCCC1)(c1ccccc1)C1CCCCC1 (stereo unspecified) [PROCYCLIDINE]	0.2175
CC(C)CN(C[C@@H](O)[C@H](Cc1ccccc1)NC(=O)O[C@H]1CO[C@H]2OCC[C@H]21)S(=O)(=O)c1ccc(N)cc1	0.38
Clc1ccc(C(OCCN2CCCCC2)c2ccccc2)cc1 (stereo unspecified) [CLOPERASTINE]	0.5618
CC(=O)c1c(C)c2cnc(Nc3ccc(N4CCNCC4)cn3)nc2n(C2CCCC2)c1=O [PALBOCICLIB]	0.007482
CCn1c(=O)c2c(nc(/C=C/c3ccc(OC)c(OC)c3)n2C)n(CC)c1=O [ISTRADEFYLLINE]	0.1372
COc1cc(Nc2ncc(F)c(Nc3ccc4c(n3)NC(=O)C(C)(C)O4)n2)cc(OC)c1OC [R-406]	0.1646
CO/N=C(\C(=O)N[C@@H]1C(=O)N2C(C(=O)O)=C(CSc3nnnn3C)CS[C@H]12)c1csc(N)n1 [CEFMENOXIME]	0.1641
CCCCC(C)(O)C/C=C/[C@H]1[C@H](O)CC(=O)[C@@H]1CCCCCCC(=O)OC (stereo partly specified) [MISOPROSTOL]	-0.07952
C=C1/C(=C\C=C2/CCC[C@]3(C)[C@@H]([C@H](C)CC[C@@H](O)C(C)C)CC[C@@H]23)C[C@@H](O)C[C@@H]1O [TACALCITOL]	0.4469

SMILES	Hit score
C[C@]12CC[C@H](O)CC1=CC[C@@H]1[C@@H]2CC[C@]2(C)C(c3cccnc3)=CC[C@@H]12 [ABIRATERONE]	0.3975
C[C@@H]1C[C@H]2[C@@H]3CCC4=CC(=O)C=C[C@]4(C)[C@@]3(F)[C@@H](O)C[C@]2(C)[C@@]1(O)C(=O)COP(=O)([O-])[O-].[Na+].[Na+] [DEXAMETHASONE SODIUM PHOSPHATE]	0.2627
N#Cc1c(N2C[C@@H]3NCCO[C@H]3C2)c(F)cc2c(=O)c(C(=O)O)cn(C3CC3)c12 [FINAFLOXACIN]	0.04952
CC(C)COc1ccc(CNC(=O)N(Cc2ccc(F)cc2)C2CCN(C)CC2)cc1 [PIMAVANSERIN]	-0.09171
CNC(=O)c1cc(Oc2ccc(NC(=O)Nc3ccc(Cl)c(C(F)(F)F)c3)cc2)ccn1 [SORAFENIB]	0.2484
CCOc1nc2cccc(C(=O)O)c2n1Cc1ccc(-c2ccccc2-c2noc(=O)[nH]2)cc1 [AZILSARTAN]	0.1513
Cc1ccccc1C(=O)Nc1ccc(C(=O)N2CCCC(N(C)C)c3ccccc32)cc1 (stereo unspecified) [MOZAVAPTAN]	0.1836
CCc1cc(/C(C)=N/OCc2ccc(C3CCCCC3)c(C(F)(F)F)c2)ccc1CN1CC(C(=O)O)C1 [SIPONIMOD]	-0.1293
CCCCCC(=O)O[C@]1(C(C)=O)CC[C@H]2[C@@H]3CCC4=CC(=O)CC[C@]4(C)[C@H]3CC[C@@]21C [HYDROXYPROGESTERONE CAPROATE]	0.1371
CC(CCC(=O)O)[C@H]1CCC2C3C[C@H](O)[C@@H]4C[C@H](O)CC[C@]4(C)C3CC[C@@]21C (stereo partly specified)	0.1858
COc1cc2c(Oc3ccc4[nH]c(C)cc4c3F)ccnc2cc1OCC1(N)CC1 [CATEQUENTINIB]	0.165
CC(C)NCC(O)COc1ccc(CCOCC2CC2)cc1 (stereo not drawn) [BETAXOLOL]	0.2742
Cc1ccc(NC(=O)C2(c3ccc4c(c3)OC(F)(F)O4)CC2)nc1-c1cccc(C(=O)O)c1 [LUMACAFTOR]	0.04797
C=CCNc1nc(NCC=C)nc(N2CCN(C(c3ccc(F)cc3)c3ccc(F)cc3)CC2)n1 [ALMITRINE]	0.7206
O=C(Nc1cc(Cl)cc(Cl)c1O)c1c(O)c(Cl)cc(Cl)c1Cl [OXYCLOZANIDE]	0.1882
C=CC[C@@H]1/C=C(\C)C[C@H](C)C[C@H](OC)[C@H]2O[C@@](O)(C(=O)C(=O)N3CCCC[C@H]3C(=O)O[C@H](/C(C)=C/[C@@H]3CC[C@@H](O)[C@H](OC)C3)[C@H](C)[C@@H](O)CC1=O)[C@H](C)C[C@@H]2OC [TACROLIMUS ANHYDROUS]	0.3285
CC(C)NC[C@H](O)COc1ccc(CCOCC2CC2)cc1 [LEVOBETAXOLOL]	0.4949
N#C[C@@]1(c2ccc3c(N)ncnn23)O[C@H](CO)[C@@H](O)[C@H]1O [GS-441524]	0.865
CN1[C@@H]2CC[C@H]1C[C@@H](OC(=O)[C@H](CO)c1ccccc1)C2 [HYOSCYAMINE]	0.0469
Cc1ccc2c(Cl)cc(Cl)c(O)c2n1 [CHLORQUINALDOL]	0.2863
Cl.OC(CNCC(O)C1CCc2cc(F)ccc2O1)C1CCc2cc(F)ccc2O1 (stereo unspecified) [NEBIVOLOL HYDROCHLORIDE]	0.4783
Sc1ncnc2nc[nH]c12 [MERCAPTOPURINE ANHYDROUS]	0.2212
